Records with an inconclusive call do not appear. The source made the active and inactive calls. The call rests on the fitted dose curve; in most records, active means well fitted curve in the direction sought with a large enough effect in the repeat runs; inconclusive means weak or mixed curves; inactive means no such curve, though single readings can be large; an effect the other way counts as inactive or inconclusive.
Key:
[1] = qHTS RealTime-Glo MT Cell Viability Assay in HEK293 cells - 16 hour (AID 1224872); further: top concentration of the series differs between compounds; nearly all actives have a fitted effect of over 50% in size
Method in brief: (§1)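 Quantitative high-throughput screen of the Tox21 10K library in HEK293: cells and RealTime-Glo reagents plated together, compound added at 5 h, luminescence monitored through 40 h at 37 C.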

[2] = qHTS RealTime-Glo MT Cell Viability Assay in HepG2 cells - 8 hour (AID 1224873); further: nearly all actives have a fitted effect of over 55% in size
Method in brief: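 HepG2 cells (600/well) mixed with RealTime-Glo MT reagent, settled 5 h at 37 C/5% CO2 before compound addition. Nonlytic NanoLuc luminescence from viable-cell prosubstrate reduction read repeatedly during 40 h treatment at 37 C.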

[3] = qHTS RealTime-Glo MT Cell Viability Assay in HEK293 cells - 40 hour (AID 1224874); details: RealTime-Glo luminescence; max response: active compounds read low; further: nearly all actives have a fitted effect of over 50% in size
Method in brief: (§2)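 Viable HEK293 cells reduce a cell-permeant prosubstrate; the product diffuses out and is consumed by NanoLuc in the medium to give light. Compounds went in after a 5 h incubation and plates were read over the treatment course.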

[4] = A CellTox Green Cytotoxicity Assay to monitor cytotoxicity in HEK293 cells - 24 hour (AID 1224875); further: series mostly up to about 77 µM; nearly all actives have a fitted effect of over 45% in size
Method in brief: (§3)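 Fluorescence intensity, read at 0, 8, 16, 24, 32 and 40 h of compound treatment, reflected dye binding to DNA of dead HEK293 cells; compounds (23 nL, DMSO) were added 5 h after plating cells with reagent.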

[5] = A CellTox Green Cytotoxicity Assay to monitor cytotoxicity in HepG2 cells - 16 hour (AID 1224876); further: nearly all actives have a fitted effect of over 45% in size
Method in brief: (§4)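 Using 1536-well format, dye-containing HepG2 suspension was seeded, allowed 5 h at 37 C/5% CO2, dosed by pintool with compounds, positive and negative controls, and imaged for fluorescence across 40 h.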

[6] = qHTS RealTime-Glo MT Cell Viability Assay in HepG2 cells - 32 hour (AID 1224877); further: nearly all actives have a fitted effect of over 55% in size
Method in brief: (§5)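 Compound treatment began 5 h after plating HepG2 cells (600/well) with NanoLuc luciferase and prosubstrate. Plates stayed at 37 C for 40 h; luminescence was captured at six time points, 0 h through 40 h.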

[7] = A CellTox Green Cytotoxicity Assay to monitor cytotoxicity in HepG2 cells - 24 hour (AID 1224878); further: nearly all actives have a fitted effect of over 45% in size
Method in brief: as §4

[8] = A CellTox Green Cytotoxicity Assay to monitor cytotoxicity in HepG2 cells - 40 hour (AID 1224879); further: nearly all actives have a fitted effect of over 40% in size
Method in brief: as §4

[9] = qHTS RealTime-Glo MT Cell Viability Assay in HEK293 cells - 0 hour (AID 1224880); further: top concentration of the series differs between compounds; nearly all actives have a fitted effect of over 45% in size
Method in brief: as §2

[10] = A CellTox Green Cytotoxicity Assay to monitor cytotoxicity in HEK293 cells - 32 hour (AID 1224881); further: nearly all actives have a fitted effect of over 40% in size
Method in brief: as §3

[11] = A CellTox Green Cytotoxicity Assay to monitor cytotoxicity in HepG2 cells - 0 hour (AID 1224882); further: nearly all actives have a fitted effect of over 35% in size
Method in brief: as §4

[12] = A CellTox Green Cytotoxicity Assay to monitor cytotoxicity in HepG2 cells - 32 hour (AID 1224883); further: nearly all actives have a fitted effect of over 50% in size
Method in brief: as §4

[13] = A CellTox Green Cytotoxicity Assay to monitor cytotoxicity in HEK293 cells - 8 hour (AID 1224884); further: nearly all actives have a fitted effect of over 35% in size
Method in brief: as §3

[14] = qHTS RealTime-Glo MT Cell Viability Assay in HepG2 cells - 16 hour (AID 1224885); further: nearly all actives have a fitted effect of over 50% in size
Method in brief: as §5

[15] = qHTS RealTime-Glo MT Cell Viability Assay in HEK293 cells - 24 hour (AID 1224886)
Method in brief: as §1

[16] = qHTS RealTime-Glo MT Cell Viability Assay in HEK293 cells - 8 hour (AID 1224887)
Method in brief: as §2

[17] = A CellTox Green Cytotoxicity Assay to monitor cytotoxicity in HEK293 cells - 16 hour (AID 1224888); further: nearly all actives have a fitted effect of over 35% in size
Method in brief: as §3

[18] = qHTS RealTime-Glo MT Cell Viability Assay in HepG2 cells - 0 hour (AID 1224889); further: nearly all actives have a fitted effect of over 50% in size
Method in brief: as §5

[19] = A CellTox Green Cytotoxicity Assay to monitor cytotoxicity in HepG2 cells - 8 hour (AID 1224890); further: nearly all actives have a fitted effect of over 45% in size
Method in brief: as §4

[20] = qHTS assay to identify small molecule antagonists of the estrogen receptor alpha (ER-alpha) signaling pathway using the BG1 cell line in the presence of 0.1 nM 17-beta-estradiol - cell viability counter screen (AID 1259241); further: nearly all actives have a fitted effect of over 40% in size
Method in brief: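 Live-cell protease activity (CellTiter-Fluor fluorescence, 30 min) was read in the same wells after VM7Luc4E2 cells had been exposed to compounds with 0.1 nM 17beta-estradiol for 22 hr at 37C.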
On the % scale 0 is the no-effect control and ±100 the full control effect.

CCOc1ccccc1OCC
inactive: Potency [1] | outcome [2] | max response [3] 5.1% | outcome [4] | outcome [5] | Potency [6] | outcome [7] | Potency [8] | Potency [9] | outcome [10] | Potency [11] | Potency [12] | outcome [13] | outcome [14] | Potency [15] | Potency [16] | outcome [17] | Potency [18] | outcome [19] | outcome [20]

CC(C)(CCC(=O)O)C(=O)O
inactive: Potency [1] | outcome [2] | max response [3] 0.835% | outcome [4] | outcome [5] | Potency [6] | outcome [7] | Potency [8] | Potency [9] | outcome [10] | Potency [11] | Potency [12] | outcome [13] | outcome [14] | Potency [15] | Potency [16] | outcome [17] | Potency [18] | outcome [19] | outcome [20]

O=C(O)c1cc(C(=O)O)cc(C(=O)O)c1
inactive: Potency [1] | outcome [2] | max response [3] 16.8% | outcome [4] | outcome [5] | Potency [6] | outcome [7] | Potency [8] | Potency [9] | outcome [10] | Potency [11] | Potency [12] | outcome [13] | outcome [14] | Potency [15] | Potency [16] | outcome [17] | Potency [18] | outcome [19]

CCN1CCOCC1
inactive: Potency [1] | outcome [2] | max response [3] -0.712% | outcome [4] | outcome [5] | Potency [6] | outcome [7] | Potency [8] | Potency [9] | outcome [10] | Potency [11] | Potency [12] | outcome [13] | outcome [14] | Potency [15] | Potency [16] | outcome [17] | Potency [18] | outcome [19]

CCO[Si](OCC)(OCC)c1ccccc1
inactive: Potency [1] | outcome [2] | max response [3] 10.1% | outcome [4] | outcome [5] | Potency [6] | outcome [7] | Potency [8] | Potency [9] | outcome [10] | Potency [11] | Potency [12] | outcome [13] | outcome [14] | Potency [15] | Potency [16] | outcome [17] | Potency [18] | outcome [19] | outcome [20]

CCOC(=O)C1=NOC(c2ccccc2)(c2ccccc2)C1
inactive: Potency [1] | outcome [2] | max response [3] 3.23% | outcome [4] | outcome [5] | Potency [6] | outcome [7] | Potency [8] | Potency [9] | outcome [10] | Potency [11] | Potency [12] | outcome [13] | outcome [14] | Potency [15] | Potency [16] | outcome [17] | Potency [18] | outcome [19]

O=S(=O)(O)c1cc(O)c(O)c(S(=O)(=O)O)c1
inactive: Potency [1] | outcome [2] | max response [3] 0.173% | outcome [4] | outcome [5] | Potency [6] | outcome [7] | Potency [8] | Potency [9] | outcome [10] | Potency [11] | Potency [12] | outcome [13] | outcome [14] | Potency [15] | Potency [16] | outcome [17] | Potency [18] | outcome [19] | outcome [20]

CCC(=O)OCc1ccccc1
inactive: Potency [1] | outcome [2] | max response [3] -6.18% | outcome [4] | outcome [5] | Potency [6] | outcome [7] | Potency [8] | Potency [9] | outcome [10] | Potency [11] | Potency [12] | outcome [13] | outcome [14] | Potency [15] | Potency [16] | outcome [17] | Potency [18] | outcome [19] | outcome [20]

CC(C)C(=O)OC(=O)C(C)C
inactive: Potency [1] | outcome [2] | max response [3] 3.07% | outcome [4] | outcome [5] | Potency [6] | outcome [7] | Potency [8] | Potency [9] | outcome [10] | Potency [11] | Potency [12] | outcome [13] | outcome [14] | Potency [15] | Potency [16] | outcome [17] | Potency [18] | outcome [19] | outcome [20]

CC1CCC(CO)CC1 (stereo not drawn)
inactive: Potency [1] | outcome [2] | max response [3] 9.47% | outcome [4] | outcome [5] | Potency [6] | outcome [7] | Potency [8] | Potency [9] | outcome [10] | Potency [11] | Potency [12] | outcome [13] | outcome [14] | Potency [15] | Potency [16] | outcome [17] | Potency [18] | outcome [19] | outcome [20]

CCOc1c(N2CCOCC2)cnn(C)c1=O
inactive: Potency [1] | outcome [2] | max response [3] 3.38% | outcome [4] | outcome [5] | Potency [6] | outcome [7] | Potency [8] | Potency [9] | outcome [10] | Potency [11] | Potency [12] | outcome [13] | outcome [14] | Potency [15] | Potency [16] | outcome [17] | outcome [19] | outcome [20]

C1CCC2(CCCCO2)OC1
inactive: Potency [1] | outcome [2] | max response [3] -6.53% | outcome [4] | outcome [5] | Potency [6] | outcome [7] | Potency [8] | Potency [9] | outcome [10] | Potency [11] | Potency [12] | outcome [13] | outcome [14] | Potency [15] | Potency [16] | outcome [17] | Potency [18] | outcome [19] | outcome [20]

CN(C)CCCCCCN(C)C
inactive: Potency [1] | outcome [2] | max response [3] -6% | outcome [4] | outcome [5] | Potency [6] | outcome [7] | Potency [8] | Potency [9] | outcome [10] | Potency [11] | Potency [12] | outcome [13] | outcome [14] | Potency [15] | Potency [16] | outcome [17] | outcome [19]

CCN(C=O)CC
inactive: Potency [1] | outcome [2] | max response [3] 2.6% | outcome [4] | outcome [5] | Potency [6] | outcome [7] | Potency [8] | Potency [9] | outcome [10] | Potency [11] | Potency [12] | outcome [13] | outcome [14] | Potency [15] | Potency [16] | outcome [17] | outcome [19] | outcome [20]
